{"source": "the antibiotic and cytotoxicity screens of Wong et al. (2023)", "note": "About 1,500 (3.8%) of roughly 39,000 compounds were called active. The list comes from a sample in which actives are over-represented; it also holds similar structures and randomly drawn compounds.", "data": [{"system": "HSkMC (human skeletal muscle cells)", "test": "cytotoxicity call (relative viability < 0.9)", "details": "10 µM", "values": [{"smiles": "CC(C)NC(=O)Nc1ccc2c(c1)C(=O)N([C@@H](C)CO)C[C@H](C)[C@@H](CN(C)S(=O)(=O)c1ccccc1)O2", "cytotoxicity call": "inactive"}, {"smiles": "C[C@H](CO)N1C[C@H](C)[C@@H](CN(C)C(=O)Nc2cccc3ccccc23)OCCCC[C@H](C)Oc2ccc(NC(=O)Nc3ccc(F)cc3)cc2C1=O", "cytotoxicity call": "inactive"}, {"smiles": "COc1ccc(NC(=O)Nc2ccc3c(c2)C(=O)N([C@H](C)CO)C[C@H](C)[C@H](CN(C)Cc2ccc(C(=O)Nc4ccccc4N)cc2)OCCCC[C@@H](C)O3)cc1", "cytotoxicity call": "inactive"}, {"smiles": "C[C@@H]1CN([C@@H](C)CO)C(=O)Cc2cc(NC(=O)Nc3ccc(C(F)(F)F)cc3)ccc2O[C@H]1CN(C)Cc1ccc(C(=O)O)cc1", "cytotoxicity call": "inactive"}, {"smiles": "C[C@@H]1CN([C@H](C)CO)C(=O)c2cccc(NC(=O)Nc3ccccc3)c2O[C@@H]1CN(C)Cc1ccc(-c2ccccc2)cc1", "cytotoxicity call": "inactive"}, {"smiles": "Oc1ccc(O)cc1", "cytotoxicity call": "inactive"}, {"smiles": "C[C@H]1CN([C@@H](C)CO)C(=O)Cc2cc(NC(=O)Nc3ccc(C(F)(F)F)cc3)ccc2O[C@H]1CN(C)C(=O)Nc1ccc(C(F)(F)F)cc1", "cytotoxicity call": "active"}, {"smiles": "Cc1ccc(S(=O)(=O)Nc2ccc3c(c2)CC(=O)N([C@@H](C)CO)C[C@H](C)[C@@H](CN(C)Cc2ccc(-c4ccccc4)cc2)O3)cc1", "cytotoxicity call": "active"}, {"smiles": "C[C@@H]1CCCCO[C@@H](CN(C)CC2CCCCC2)[C@@H](C)CN([C@H](C)CO)C(=O)c2cc(NC(=O)Nc3ccc(C(F)(F)F)cc3)ccc2O1", "cytotoxicity call": "active"}, {"smiles": "COc1ccc(NC(=O)Nc2cccc3c2O[C@H](CN(C)C(=O)Nc2cccc4ccccc24)[C@H](C)CN([C@H](C)CO)C3=O)cc1", "cytotoxicity call": "inactive"}, {"smiles": "C[C@H](CO)N1C[C@H](C)[C@H](CN(C)Cc2ccc3c(c2)OCO3)OCCCC[C@H](C)Oc2ccc(NC(=O)Nc3ccc(C(F)(F)F)cc3)cc2C1=O", "cytotoxicity call": "active"}, {"smiles": "NC(=O)NCC#Cc1ccc2c(c1)[C@]1(C(=O)N2)[C@H](C(=O)N2CCN(c3ncccn3)CC2)[C@H]2C(=O)O[C@H](c3ccccc3)[C@H](c3ccccc3)N2[C@@H]1c1ccc(OCCO)cc1", "cytotoxicity call": "inactive"}, {"smiles": "COc1cccc(S(=O)(=O)Nc2ccc3c(c2)[C@@H]2C[C@H](CC(=O)NCC(F)(F)F)O[C@H](CO)[C@@H]2O3)c1", "cytotoxicity call": "inactive"}, {"smiles": "Cc1ccc(S(=O)(=O)N(C)C[C@@H]2OCCCC[C@@H](C)Oc3ccc(NS(C)(=O)=O)cc3C(=O)N([C@@H](C)CO)C[C@H]2C)cc1", "cytotoxicity call": "inactive"}, {"smiles": "C[C@@H]1CN([C@H](C)CO)C(=O)c2cc(NC(=O)Nc3cccc4ccccc34)ccc2O[C@H]1CN(C)Cc1ccc(-c2ccccc2)cc1", "cytotoxicity call": "inactive"}, {"smiles": "CC(C)NC(=O)Nc1ccc2c(c1)CC(=O)N([C@H](C)CO)C[C@@H](C)[C@@H](CN(C)Cc1ccc(-c3ccccc3)cc1)O2", "cytotoxicity call": "inactive"}, {"smiles": "CC1CC(OC(=O)c2ccccc2O)CC(C)(C)C1", "note": "(stereo unspecified)", "cytotoxicity call": "active"}, {"smiles": "Cc1ccc(Nc2nnc(-c3ccccc3)c3ccccc23)cc1", "cytotoxicity call": "inactive"}, {"smiles": "C[C@H](CO)N1C[C@H](C)[C@H](CN(C)Cc2ccc(Oc3ccccc3)cc2)Oc2ccc(NC(=O)Cc3cn(C)c4ccccc34)cc2C1=O", "cytotoxicity call": "active"}, {"smiles": "O=C(O)c1ccoc1", "cytotoxicity call": "inactive"}, {"smiles": "C[C@H](CO)N1C[C@H](C)[C@@H](CN(C)Cc2ccncc2)OCCCC[C@H](C)Oc2ccc(NC(=O)CCC(F)(F)F)cc2C1=O", "cytotoxicity call": "inactive"}, {"smiles": "COc1ccccc1-c1ccc2c(c1)O[C@@H](CN(C)S(=O)(=O)c1ccccc1)[C@H](C)CN([C@@H](C)CO)S2(=O)=O", "cytotoxicity call": "inactive"}, {"smiles": "C[C@H]1CN([C@@H](C)CO)C(=O)c2cccc(NC(=O)CCCCCC(=O)Nc3ccccc3N)c2O[C@@H]1CN(C)C(=O)Nc1ccccc1", "cytotoxicity call": "inactive"}, {"smiles": "COc1ccc(S(=O)(=O)N(C)C[C@@H]2OCCCC[C@H](C)Oc3ccc(NC(=O)Nc4ccc(C(F)(F)F)cc4)cc3C(=O)N([C@@H](C)CO)C[C@H]2C)cc1", "cytotoxicity call": "inactive"}, {"smiles": "C[C@H](CO)N1C[C@H](C)[C@@H](CN(C)C(=O)Nc2cccc3ccccc23)Oc2ccc(NC(=O)Nc3ccc(F)cc3)cc2C1=O", "cytotoxicity call": "inactive"}, {"smiles": "COC(=O)[C@@H]1CCCC1=O", "cytotoxicity call": "inactive"}, {"smiles": "O=c1/c(=C/c2cccc(Cl)c2)c2cccc3cccc1c32", "cytotoxicity call": "inactive"}, {"smiles": "COc1ccc(NC(=O)N(C)C[C@H]2OCCCC[C@@H](C)Oc3ccc(NC(=O)CCC(F)(F)F)cc3C(=O)N([C@H](C)CO)C[C@H]2C)cc1", "cytotoxicity call": "inactive"}, {"smiles": "C[C@H](CO)N1C[C@H](C)[C@H](CN(C)C(=O)NC2CCCCC2)Oc2c(NC(=O)Nc3ccc(C(F)(F)F)cc3)cccc2C1=O", "cytotoxicity call": "inactive"}, {"smiles": "COC1=C(N)C(=O)c2nc(-c3nc(C(=O)O)c(C)c(-c4ccc(OC)c(OC)c4O)c3N)ccc2C1=O", "cytotoxicity call": "active"}, {"smiles": "COc1ccc(NC(=O)Nc2ccc3c(c2)C(=O)N([C@@H](C)CO)C[C@@H](C)[C@H](CN(C)Cc2ccc(C(=O)O)cc2)OCCCC[C@@H](C)O3)cc1", "cytotoxicity call": "inactive"}, {"smiles": "C[C@H](CO)N1C[C@H](C)[C@@H](CN(C)Cc2ccc(-c3ccccc3)cc2)Oc2ccc(NC(=O)Nc3ccc(F)cc3)cc2CC1=O", "cytotoxicity call": "inactive"}, {"smiles": "C[C@H]1CCCCO[C@H](CN(C)Cc2ccc(C(F)(F)F)cc2)[C@@H](C)CN([C@@H](C)CO)C(=O)c2cc(NC(=O)Nc3ccc(C(F)(F)F)cc3)ccc2O1", "cytotoxicity call": "inactive"}, {"smiles": "CN1CCC(OC(c2ccccc2)c2ccccc2)CC1.Cl", "cytotoxicity call": "inactive"}, {"smiles": "C[C@@H]1CN([C@@H](C)CO)C(=O)c2cccc(NC(=O)Nc3ccc(C(F)(F)F)cc3)c2O[C@H]1CN(C)C(=O)Nc1ccc2c(c1)OCO2", "cytotoxicity call": "inactive"}, {"smiles": "C[C@@H]1CN([C@H](C)CO)S(=O)(=O)c2ccc(C#CCN(C)C)cc2O[C@@H]1CN(C)S(C)(=O)=O", "cytotoxicity call": "inactive"}, {"smiles": "C[C@H](CO)N1C[C@H](C)[C@@H](CN(C)Cc2ccc(Cl)c(Cl)c2)Oc2c(NC(=O)Nc3ccc(F)cc3)cccc2C1=O", "cytotoxicity call": "active"}, {"smiles": "C[C@H]1CN([C@@H](C)CO)C(=O)c2cc(C#Cc3ccccc3F)cnc2O[C@@H]1CN(C)S(=O)(=O)c1ccccc1F", "cytotoxicity call": "inactive"}, {"smiles": "C[C@@H]1O[C@H]2Oc3c(-c4ccc(O)cc4)oc4cc(O)c(c(O)c4c3=O)-c3cc(ccc3O)/C=C\\C(=O)OC[C@H]3O[C@@H](O[C@H]([C@H]1O)[C@H]2O)[C@H](O)[C@@H](O)[C@@H]3O", "cytotoxicity call": "inactive"}, {"smiles": "C[C@H](CO)N1C[C@H](C)[C@H](CN(C)S(=O)(=O)c2cn(C)cn2)Oc2ccc(NC(=O)Cc3ccccc3)cc2C1=O", "cytotoxicity call": "inactive"}, {"smiles": "COc1ccc(C#Cc2ccc3c(c2)[C@]2(C(=O)N3)[C@H](C(N)=O)[C@H]3C(=O)O[C@H](c4ccccc4)[C@H](c4ccccc4)N3[C@@H]2c2ccccc2OCCO)cc1", "cytotoxicity call": "active"}]}]}
